S1P4 antag = S1P4 receptor antagonists, primary screen, cell-based; Sphingosine 1-phosphate receptor 4 (Homo sapiens), O95977; S1P4-expressing cells, antagonist mode, reporter read-out; inhibition, % at 4.98 µM; hit rate 0.26% among 220,000; AID 1510, 2009; in the data active means inhibition above about 29%;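 further: 0% = wells stimulated with agonist and 100% = vehicle wells without agonist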
DTT redox prof = compounds producing H2O2 with reducing agent – biochemical, NIH compound library profiling, artefact control for MLSCN library redox annotation, primary screen; hit rate 0.03% among 200,000; activation, % at 10 µM; DTT-dependent redox cycling H2O2, phenol red/HRP absorbance; 100% = 100 µM peroxide control, 0% = buffer;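 active means activation of at least 50% relative to the plate's high and low controls in the primary single-dose screen; inactive means activation below 50%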;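 further: compound incubated with DTT at 0.8 mM final as the reducing agent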
S1P4 ag = S1P4 receptor agonists, primary screen, cell-based | Sphingosine 1-phosphate receptor 4 (Homo sapiens), O95977 | activation, % at 4.98 µM | S1P4-expressing cell line, agonist reporter assay | hit rate 0.35% among 220,000; in the data active means activation above about 11%;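 further: 0% = DMSO vehicle and 100% = reference agonist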
Arbovirus anti = antivirals against arbovirus infection, primary screen, cell-based, full library, 10K replicate subset; arbovirus infection cell-based antiviral screen; inhibition, % at 10 µM; hit rate 0.37% among 200,000; AID 1251, 2008; in the data active means inhibition above about 30%
S1P3 antag = S1P3 receptor antagonists, primary screen, cell-based | inhibition, % at 4.98 µM | hit rate 0.27% among 170,000 | CHO S1P3 NFAT-BLA reporter, FRET fluorescence, antagonist mode | Sphingosine 1-phosphate receptor 3 (Homo sapiens), Q99500;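 active means inhibition above the plate cutoff, the mean inhibition of test wells on that plate plus 3 SD, cut at about 28% in these data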;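 further: cells challenged with S1P at its EC80 of 0.8 µM; blue over green emission ratio from cleaved BLA substrate after 4 h stimulation; 0% = S1P-stimulated wells and 100% = unstimulated DMSO-only wells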
Target sequence (Q99500 whole entry, looked up): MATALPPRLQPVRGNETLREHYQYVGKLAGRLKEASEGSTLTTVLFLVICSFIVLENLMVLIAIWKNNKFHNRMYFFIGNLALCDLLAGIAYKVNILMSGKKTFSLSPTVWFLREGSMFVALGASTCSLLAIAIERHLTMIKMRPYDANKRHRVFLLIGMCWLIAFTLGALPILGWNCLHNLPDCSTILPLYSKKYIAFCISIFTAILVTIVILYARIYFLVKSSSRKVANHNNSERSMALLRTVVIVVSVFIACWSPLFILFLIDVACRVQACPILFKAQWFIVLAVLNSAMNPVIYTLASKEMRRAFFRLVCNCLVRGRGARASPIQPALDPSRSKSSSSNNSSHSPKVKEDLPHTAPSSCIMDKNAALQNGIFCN
p97 ATPase inh = inhibitors of human p97 ATPase, primary screen, biochemical; Transitional endoplasmic reticulum ATPase (Homo sapiens), P55072; recombinant p97 ATPase, Kinase-Glo ATP luminescence, 3 h; inhibition, % at 8 µM; hit rate 0.42% among 220,000; AID 1481, 2009; in the data active means inhibition above about 15%;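 further: 0% = DMSO vehicle and 100% = wells lacking enzyme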
p97 inh conf = p97 ATPase inhibitors, retest, confirmation, biochemical; shares compounds with p97 ATPase inh; recombinant p97 ATPase, Kinase-Glo ATP luminescence; inhibition, % at 8 µM; hit rate 44% among 760; AID 1517, 2009;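 active means percent inhibition of p97 ATPase above a set limit, the primary screen's mean plus 3 SD, cut at about 15% in these data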;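 further: 0% = DMSO wells and 100% = wells lacking p97 protein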
* = called active by the depositor. Compounds with a hit are over-represented: about 1.6% of the library has one in this group of screens.

For COc1ccc(CC2(CO)CCN(Cc3ccncc3)CC2)cc1 the results were S1P4 antag -27.9, DTT redox prof -1.7, S1P4 ag 1.8, Arbovirus anti 1.7, S1P3 antag -2.4 and p97 ATPase inh -4.8.
O=C(Cc1ccc(Cl)cc1)Nc1ccc(NC(=O)c2cccs2)cc1 was read as S1P4 antag -1.2, DTT redox prof 0.2, S1P4 ag 1.5, Arbovirus anti -13.1, S1P3 antag -9.6, p97 ATPase inh 15.4* and p97 inh conf 12.0.
`Cc1c(NS(=O)(=O)c2ccc(S(=O)(=O)c3ccccc3)s2)c(=O)n(-c2ccccc2)n1C` gave S1P4 antag -4.0, S1P4 ag 1.5, S1P3 antag 3.6, p97 ATPase inh 16.3* and p97 inh conf 17.2*.
CN1c2ccccc2C(C)(C)C12C=Cc1cc(O)ccc1O2 (stereo unspecified) was read as S1P4 antag -15.6, DTT redox prof -0.1, S1P4 ag 0.8, Arbovirus anti -46.1, S1P3 antag 20.8 and p97 ATPase inh 0.7.
C/C(=N\NS(=O)(=O)c1ccccc1)c1ccc2c(c1)OCCO2 was read as S1P4 antag -15.1, DTT redox prof -0.4, S1P4 ag 0.1, Arbovirus anti -4.8, S1P3 antag -0.3 and p97 ATPase inh 1.4.
O=C(CCl)Nc1cn(-c2ccccc2)nc1-c1ccc(F)cc1 was read as S1P4 antag -3.1, DTT redox prof 0.1, S1P4 ag -0.4, Arbovirus anti -30.3, S1P3 antag -10.3, p97 ATPase inh 17.1* and p97 inh conf 26.3*.
`CCOc1ccccc1NC(=O)c1ccc(S(=O)(=O)N(C)C)cc1` gave S1P4 antag 9.1, DTT redox prof 0.2, S1P4 ag 1.9, Arbovirus anti -1.7 and p97 ATPase inh 1.9.
For Cc1ccc(/C=C/C2=Cc3c(sc(NC(=O)CSc4n[nH]c(N)n4)c3C#N)C(C)(C)C2)o1 the results were S1P4 antag 1.8, DTT redox prof 2.8, S1P4 ag 0.6, Arbovirus anti 28.0, S1P3 antag 3.5, p97 ATPase inh 19.4* and p97 inh conf 22.4*.
Screening Cc1ccc(-c2nc3c(c(=O)c4ccccc4n3C)c(=O)n2Cc2ccco2)cc1 returned S1P4 antag -0.6, S1P4 ag 1.9, S1P3 antag -11.7, p97 ATPase inh 48.2* and p97 inh conf 16.5*.
For Nc1nc(SCC(=O)Nc2ccc(Cl)cc2)[nH]c(=O)c1-c1ccccc1 the results were S1P4 antag -13.7, DTT redox prof 0.0, S1P4 ag 0.1, Arbovirus anti -1.3, S1P3 antag -2.7 and p97 ATPase inh 6.7.
COc1nccc(C(F)(F)F)c1C(=O)NC(=O)Nc1ccccc1 was read as S1P4 antag 4.0, S1P4 ag -0.4, S1P3 antag 0.4 and p97 ATPase inh -0.5.
Screening Nc1nc(CCl)nc(Nc2ccc3ccccc3c2)n1 returned S1P4 antag 25.9, S1P4 ag 2.7, S1P3 antag -14.6, p97 ATPase inh 36.2* and p97 inh conf 37.8*.
For NC(=O)CC1Nc2cccc3cccc(c23)NC1=O (stereo unspecified) the results were S1P4 antag -12.7, DTT redox prof 1.4, S1P4 ag -1.2, Arbovirus anti 1.2, S1P3 antag -21.5, p97 ATPase inh 34.8* and p97 inh conf 9.0.
Screening O=C(NCCC1CC1(Cl)Cl)Nc1ccccc1 (stereo unspecified) returned S1P4 antag -12.4, S1P4 ag 1.1, S1P3 antag 0.9, p97 ATPase inh 23.4* and p97 inh conf 6.3.
Screening Cc1c(NS(=O)(=O)c2ccc(Br)s2)c(=O)n(-c2ccccc2)n1C returned S1P4 antag -11.1, DTT redox prof 1.8, S1P4 ag 0.0, Arbovirus anti -1.1, S1P3 antag 4.8 and p97 ATPase inh 0.7.
For CCCCN1C(=O)/C(=C/C=C2\Oc3ccccc3N2CC)SC1=S the results were S1P4 antag -11.9, DTT redox prof -0.2, S1P4 ag -0.4, Arbovirus anti -6.4, S1P3 antag -3.6 and p97 ATPase inh 4.8.

Screens as filed in PubChem BioAssay.
